# “And” between values parts separate entries of the source, which are not always exact repeats. Equal entries are not always repeated. The source made the active and inactive calls. Rule for the calls: active = hit-call score of the fitted dose curve at least 0.9, where 1 is the maximum; inconclusive = response in the unintended direction; inactive = score below 0.9.
# Tested on: rat CYP2B1, gene 24300
# Test: NVS_ADME_rCYP2B1: NovaScreen (NVS) CYP450-related Enzyme Activity (ADME) Assay for rat CYP2B1 (AID 2283117)
# Experimental: NVS_ADME_rCYP2B1 is a biochemical, single-readout assay that uses extracted gene-proteins in a cell-free assay. Measurements were taken 0.75 hour after chemical dosing in a 96-well plate.NVS_ADME_rCYP2B1 is one of one assay component(s) measured or calculated from the NVS_ADME_rCYP2B1 assay. It is designed to make measurements of enzyme activity, a form of enzyme reporter, as detected with fluorescence intensity signals by Fluorescence technology.Data from the assay component NVS_ADME_rCYP2B1 was analyzed into 1 assay endpoint. This assay endpoint, NVS_ADME_rCYP2B1, was analyzed in the positive analysis fitting direction relative to Acetonitrile as the negative control and baseline of activity. Using a type of enzyme reporter, loss-of-signal activity can be used to understand changes in the enzymatic activity as they relate to the gene Cyp2b1. Furthermore, this assay endpoint can be referred to as a primary readout, because this assay has produced multiple assay endpoints where this one serves a enzymatic activity function. To generalize the intended target to other relatable targets, this assay endpoint is annotated to the cyp intended target family, where the subfamily is xenobiotic metabolism.
# Binding assays used specific radioligands (tritiated, iodinated) with non-radioactive competitive displacement ligands in agonist or antagonist protocols (as indicated) and various reference compounds and inhibitors to titrate specific binding to receptors and transporters. Most enzyme assays (CYPs, kinases, phosphatases, proteases, HDACs) used recombinant protein and specific substrates (fluorescence mostly, some colorimetric and radioactive) and inhibitors, followed by a biochemical separation of substrate and product. All assays for the biochemical HTS were initially run in duplicate at a single concentration (10 uM for CYP450 assays and 25 uM for all others). Assay-chemical combinations meeting a pre-defined threshold (e.g., 30% inhibition and other criteria defined below) were then run in singleton concentration-response format with maximum concentration of 20 uM for CYPs and 50 uM for all others. Each assay was run with positive and negative controls, and concurrent controls on every plate. The follow-up (secondary) screen tested active chemical-pairs in concentration series, as well as a few additional assays not tested in the primary screen, some selected negative inactives, and several cases re-run in the concentration series for confirmatory purposes.
Structure (SMILES),AC50,outcome
CCc1cccc(C)c1N(C(=O)CCl)C(C)COC (stereo not drawn),6430 nM (active),–
CCOP(=S)(OCC)Oc1ccc2c(C)c(Cl)c(=O)oc2c1,914 nM (active),–
CC(C1CC1)C(O)(Cn1cncn1)c1ccc(Cl)cc1 (stereo not drawn),401 nM (active) and 1.61 µM (active),–
CCc1cccc(CC)c1N(COC)C(=O)CCl,3440 nM (active),–
Nc1c(Cl)cc([N+](=O)[O-])cc1Cl,–,inactive
CCOP(=S)(OCC)Oc1ccc([N+](=O)[O-])cc1,559 nM (active),–
C=C(C)[C@H]1Cc2c(ccc3c2O[C@@H]2COc4cc(OC)c(OC)cc4[C@@H]2C3=O)O1,–,inactive
CCCCOC(=O)c1ccccc1C(=O)O,–,inactive
CC(C)N(C(=O)SCC(Cl)=C(Cl)Cl)C(C)C,–,inactive
CCOC(=O)CC(SP(=O)(OC)OC)C(=O)OCC (stereo not drawn),–,inactive
CCCOCC(=Nc1ccc(Cl)cc1C(F)(F)F)n1ccnc1,279 nM (active),–
C[Si](Cn1cncn1)(c1ccc(F)cc1)c1ccc(F)cc1,37.1 nM (active),–
FC(F)C(F)(F)OCC(Cn1cncn1)c1ccc(Cl)cc1Cl (stereo not drawn),452 nM (active),–
